Screens as filed in PubChem BioAssay.
An excerpt weighted towards active compounds, which were near 1.1% of everything screened.
HTR5A ag = HTR5A agonists in luminescence cell assay, primary screen, counter-screen for OPRM1-OPRD1 heterodimer agonist project, full-deck HTS | cell-based | 5-hydroxytryptamine receptor 5A (Homo sapiens), P47898 | 340,000 tested, 0.61% active | activation, % at 9.3 µM; in the data active means activation mostly above about 9.5%, no sharp cut-off; inactive means mostly below about 7.6%;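 further: 0% = cells with vehicle only and 100% = reference agonist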
OPRM1-OPRD1 inv = inverse agonists of MOR-DOR heterodimerization, primary screen, cell-based, luminescence | cell-based MOR-DOR heterodimer luminescence, inverse agonism | inhibition, % at 9.3 µM | 340,000 tested, 0.21% active; in the data active means inhibition above about 22%, passing the limit was not always enough;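 further: 0% = cells with DMSO and 100% = wells without cells with DMSO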
Target sequence (P35372 whole entry, looked up): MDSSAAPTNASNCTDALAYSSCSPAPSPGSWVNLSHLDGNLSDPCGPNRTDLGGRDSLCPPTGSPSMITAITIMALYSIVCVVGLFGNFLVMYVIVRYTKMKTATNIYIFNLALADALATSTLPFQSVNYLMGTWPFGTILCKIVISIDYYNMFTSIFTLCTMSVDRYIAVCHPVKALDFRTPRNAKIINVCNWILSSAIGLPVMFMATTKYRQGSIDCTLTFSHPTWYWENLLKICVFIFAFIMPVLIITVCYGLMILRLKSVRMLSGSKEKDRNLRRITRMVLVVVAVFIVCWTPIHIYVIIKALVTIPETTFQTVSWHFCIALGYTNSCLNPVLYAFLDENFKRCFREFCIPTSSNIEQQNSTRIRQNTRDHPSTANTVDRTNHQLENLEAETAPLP
Target sequence (P41143 whole entry, looked up): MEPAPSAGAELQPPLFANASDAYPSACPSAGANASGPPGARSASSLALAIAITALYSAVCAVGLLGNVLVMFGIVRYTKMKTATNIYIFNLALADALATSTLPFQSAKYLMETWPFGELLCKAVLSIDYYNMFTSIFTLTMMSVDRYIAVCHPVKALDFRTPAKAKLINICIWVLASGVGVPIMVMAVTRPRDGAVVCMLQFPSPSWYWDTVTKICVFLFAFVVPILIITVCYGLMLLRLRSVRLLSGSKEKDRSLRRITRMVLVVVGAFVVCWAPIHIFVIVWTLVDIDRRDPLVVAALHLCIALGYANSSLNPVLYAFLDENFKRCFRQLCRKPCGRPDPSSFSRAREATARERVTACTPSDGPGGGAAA
HTR5A inv ctr = HTR5A inverse agonists in luminescence cell assay, primary screen, counter-screen for OPRM1-OPRD1 heterodimer inverse agonist project, full-deck HTS; 340,000 tested, 0.083% active; HTR5A cell line, inverse agonism; inhibition, % at 9.3 µM; AID 504634, 2011; 5-hydroxytryptamine receptor 5A (Homo sapiens), P47898; in the data active means inhibition mostly above about 23%, no sharp cut-off; inactive means mostly below about 18%;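 further: 0% = cells with DMSO and 100% = no-cell wells with DMSO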
MOR-DOR ag-1 = agonists of OPRM1-OPRD1 heterodimerization, primary screen, cell-based, luminescence; cells; Mu-type opioid receptor (Homo sapiens) + Delta-type opioid receptor (Homo sapiens), …; AID 504326, 2011; 340,000 tested, 0.3% active; activation, % at 9.3 µM;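 further: 0% = vehicle-treated cells and 100% = reference agonist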
MOR-DOR ag-2 = OPRM1-OPRD1 heterodimerization promoters, counter-screen for HTR5A agonist project, cell-based, luminescence; shares compounds with HTR5A ag; U2OS counter-screen cells, complementation luminescence, 3 h; activation, % at 9.3 µM; 800 tested, 13% active; AID 504913, 2011
HTR5A ag conf = HTR5A agonists, retest of hits, confirmation, cell-based, luminescence. shares compounds with HTR5A ag. HTR5A agonist cell assay. activation, % at 9.3 µM. 800 tested, 17% active; in the data active means activation above about 17%;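 further: 0% = cells with vehicle only and 100% = full reference agonist response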
* = called active by the depositor; · = not tested or not shown. Unless noted, no stated cut-off is given here; in the data, active means activation above about 18%; inactive means the rest.

SMILES	HTR5A ag	OPRM1-OPRD1 inv	HTR5A inv ctr	MOR-DOR ag-1	MOR-DOR ag-2	HTR5A ag conf
O=C(CCCCCn1c(SCC(=O)c2ccccc2)nc2ccccc2c1=O)NCc1ccco1	21*	-8	-50	2	59*	29*
O=C(COc1ccc(C(=S)N2CCC(Cc3ccccc3)CC2)cc1)N1CCOCC1	15*	4	-43	-1	5	3
Cc1cc(C)c2nc(-c3cccc(Cl)c3)c(C)c(C(=O)N3CCOCC3)c2c1	-3	-13	3	2	·	·
O=C(CC12CC3CC(CC(C3)C1)C2)NCC(c1ccc(F)cc1)N1CCOCC1 (stereo not given)	2	-8	-6	2	·	·
Cc1ccc(Oc2nnc(-c3ccccc3)cc2C#N)cc1	18*	-25	-26	6	6	4
O=C1C(Cl)=C(N2CCOCC2)C(=O)N1c1cccc(C(F)(F)F)c1	14*	-2	-10	0	2	6
COc1ccc(NC(=O)c2ccc3ccccc3n2)cc1S(=O)(=O)N1CCCCC1	2	10	-18	-2	·	·
Cn1c(-c2c(N)n(C3CCCC3)c3nc4ccccc4nc23)nc2ccccc21	-3	-40	9	7	·	·
c1ccc2c(-c3csc(-c4ccncc4)n3)c[nH]c2c1	21*	3	-59	0	2	-2
NC(=O)C1(c2ccccc2)OC1c1ccccc1 (stereo not given)	1	-5	3	1	·	·
COc1ccccc1NC(=O)CCN1CCN(Cc2ccccc2)CC1	21*	-6	-54	1	2	4
O=C(O)c1cccc(N2C(=O)C3CC=CCC3C2=O)c1 (stereo not given)	1	18	10	-4	·	·
COc1ccc(OC)c(NC(=S)N(CCc2c(C)[nH]c3ccc(C)cc23)Cc2cccs2)c1	24*	-20	-68	4	-1	-2
CCOC(=O)c1c(NC(=O)CSc2n[nH]c(CNc3ccccc3)n2)sc(C)c1C	23*	-50	-12	9	6	4
CCN1CCc2c(sc(NC(=O)C3COc4ccccc4O3)c2C(N)=O)C1 (stereo not given)	15*	13	-44	-2	-3	-2
Cc1ccc(C(=O)c2c3ccc([N+](=O)[O-])cc3[n+]([O-])n2CCCC(N)=O)cc1	17*	-28	-43	5	-1	0
Cc1cc(C)c(C(=O)Nc2ccc(Br)c(C(F)(F)F)c2)c(C)c1	18*	-46	-13	8	0	0
CCOc1ccc(C2=CS/C(=C(\C#N)c3nnc4n3CCCCC4)N2CC)cc1	15*	12	-15	-2	2	1
O=C(COc1cc2oc(=O)c3c(c2cc1Cl)CCC3)Nc1ccc(CN2CCOCC2)cc1	3	8	5	-2	·	·
CC(C)c1c(C(=O)N/N=C/c2ccc(OCc3ccc(F)cc3)cc2)nnn1-c1nonc1N	15*	-21	-8	4	7	-1
O=C(NCCc1c[nH]c2ccccc12)C(=O)NCC1OCCCN1S(=O)(=O)c1cccs1 (stereo not given)	31*	-2	-73	0	1	-6
CCN(CC(=O)NCCCn1ccnc1)S(=O)(=O)c1ccc(C)cc1	2	-5	-3	1	·	·
O=C(NCCc1c[nH]c2ccccc12)C(=O)NCC1OCCCN1S(=O)(=O)c1ccc(F)cc1 (stereo not given)	16*	8	-59	-1	4	24*
O=C(Nc1ccc(-n2cc(Cl)cn2)cc1)c1ccncc1	14*	7	-14	-1	18*	6
O=C1CN(C(=O)c2ccccc2F)C(c2ccccc2)c2cc(Cl)ccc2N1 (stereo not given)	7	-1	-25	0	·	·
SMILES	HTR5A ag	OPRM1-OPRD1 inv	HTR5A inv ctr	MOR-DOR ag-1	MOR-DOR ag-2	HTR5A ag conf
CSc1nnc(-c2ccccc2Cl)n1N	1	4	14	-1	·	·
O=C(CCCn1c(SCC(=O)c2ccc(Cl)cc2)nc2ccccc2c1=O)NCc1ccco1	0	8	5	-2	·	·
CC(C)=C1SC(N2CCN(c3cccc(Cl)c3)CC2)=NC1=O	14*	-3	49	1	35*	-2
CC[C@]12c3[nH]c4ccc(OC)cc4c3CCN1C(=O)C(CC(=O)NC(C)(C)C)C[C@@H]2C(=O)N1CCN(C(=O)c2ccco2)CC1 (stereo not given in full)	-2	9	6	-2	·	·
COC(=O)c1nc2nc(C)cc(C(F)(F)F)n2n1	3	-6	-7	1	·	·
O=C(NCc1ccc2c(c1)OCO2)c1cnc2n(c1=O)CCS2	19*	5	-53	-1	0	0
CCn1cc(C(=O)O)c(=O)c2cc(F)c(N3CCN(C(=S)NC(=O)c4ccc(F)c(F)c4)CC3)cc21	3	4	-5	-1	·	·
COc1cccc(S(=O)(=O)NCc2ccc(C(=O)Nc3cccc(Cl)c3)cc2)c1	19*	-27	-46	6	-3	-1
O=C(Nc1cc(Cl)ccc1Cl)P(=O)(O)c1ccccc1	1	13	-5	-3	·	·
COc1cc(/C=N/NC(=O)c2cccnc2)ccc1OS(=O)(=O)c1cc(C)ccc1C	-1	0	6	0	·	·
O=C(C1=COCCO1)N1CCN(c2nc3ccc([N+](=O)[O-])cc3s2)CC1	16*	7	-49	-1	83*	6
O=C(NCc1ccc2c(c1)OCO2)C1CC(=O)N(CCc2ccc(F)cc2)C1 (stereo not given)	16*	-12	-48	1	-1	-3
O=C(Nc1nnc(SCC(=O)N2CCOCC2)s1)C1CC(=O)N(c2ccccc2)C1 (stereo not given)	17*	-2	-5	0	32*	2
CCOC(=O)N1CCN(c2ncnc3c2[nH]c2ccc(OC)cc23)CC1	14	1	-45	0	·	·
O=C(Nc1ccccc1)c1ncoc1-c1ccc(Cl)cc1	19*	-14	-50	3	2	2
Cc1ccc(Nc2c(-c3ccccc3O)nc3cnccn23)cc1	2	-11	-5	2	·	·
COc1ccc(S(=O)(=O)N2CCCCC2)cc1NC(=O)CN(Cc1ccco1)Cc1ccco1	-2	14	4	-4	·	·
COc1ccc(Cl)cc1NC(=O)CN(C)C(=O)c1ccc(-n2cncn2)cc1	3	12	-12	-2	·	·
CC(=O)N1CCc2c(sc(NC(=O)C3COc4ccccc4O3)c2C(N)=O)C1 (stereo not given)	38*	5	-138	-1	0	49*
C/C(=N\NC(=O)CNc1ccccc1)c1ccccc1	18*	3	-49	-1	0	0
CCc1nnc(NC(=O)c2ccc(COc3cccc(C)c3)o2)s1	5	-2	-15	0	·	·
Cc1ccc(-c2nc(NC(=O)c3nn(C)cc3[N+](=O)[O-])sc2C)cc1C	17*	-80	2	14	24*	12
CCOC(=O)C1=CN(CC)S(=O)(=O)NC1c1ccc(C(F)(F)F)cc1 (stereo not given)	-2	10	7	-2	·	·
